KCNQ2 inh: KCNQ2 (rat) channel inhibition; O88943; CHO-K1 KCNQ2, FluxOR thallium flux, 20 min; hits give low values; B-score at 10 µM; 310,000 compounds, 1.1% hits; AID 2156;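 active = fluorescence ratio B-score at most minus 3 library SDs, with starting brightness B-score within 2 library SDs, cut at about -5.5 in these data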
KCNQ2 enhance: enhances the rat KCNQ2 potassium channel | O88943 | CHO-K1 KCNQ2, FluxOR thallium flux fluorescence; hits give high values | B-score at 10 µM | 310,000 compounds, 0.54% hits | AID 2239;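 active = fluorescence ratio B-score at least 3 SD of library B-scores, with initial fluorescence B-score within 3 of them, cut at about 5.3 in these data; same plate scores as AID 2156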;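 also: B-score of peak minus minimum over baseline fluorescence ratio after K+ and Tl+ stimulus; positive B-score means potentiation of KCNQ2 with more thallium influx and brighter signal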
Kir21 confirm: confirmation of mouse Kir2.1 potassium channel inhibitors; shares compounds with KCNQ2 enhance; Kir2.1-expressing cells, FluxOR thallium flux fluorescence; hits give low values; Tl flux remaining, % of negative control (hits give low values), % at 10 µM; 2,300 compounds, 41% hits; AID 2032;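 active = Primary-screen hit whose thallium flux fell at least 3 control SD below untreated wells in both duplicates, with normal baseline fluorescence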
HEK293 ctr: alters thallium flux in parental HEK293 cells, Kir2.1 counter-screen. shares compounds with KCNQ2 enhance. FluxOR thallium flux fluorescence; 0% = unstimulated blank wells. FluxOR signal as % of negative control (100 = no effect), % at 10 µM. 2,300 compounds, 19% hits. AID 2105;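 active = dye signal at least 3 control SD above or below untreated wells in both duplicates, raw fluorescence within 3, either direction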;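 also: percent is based on the flux ratio of peak minus minimum fluorescence over baseline F0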
CHO-K1 ctr: parental CHO-K1 activity in KCNQ2 potentiator counter-screen. shares compounds with KCNQ2 enhance. parental CHO-K1 cells, FluxOR thallium flux fluorescence; zero = vehicle mean+3SD, 100% = vehicle-minus-blank window. activity increase over 3SD of controls, % at 10 µM. 1,200 compounds, 43% hits;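 active = signal rise of at least 3 SD above the untreated control mean, in both duplicate wells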;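 also: counter screen of KCNQ2 potentiator hits so any rise reflects channel-independent effects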
KCNQ1 pot spec: tests whether KCNQ2 potentiators also act on human KCNQ1; shares compounds with KCNQ2 enhance; CHO KCNQ1 stable, FluxOR thallium flux fluorescence; beyond 3SD, as % of vehicle-control signal; activation over 3SD threshold, % at 10 µM; 1,200 compounds, 28% hits;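 active = fluorescence ratio rise of at least 3 SD of vehicle wells above their mean, in both replicate wells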
Target sequence (P51787 whole entry, looked up): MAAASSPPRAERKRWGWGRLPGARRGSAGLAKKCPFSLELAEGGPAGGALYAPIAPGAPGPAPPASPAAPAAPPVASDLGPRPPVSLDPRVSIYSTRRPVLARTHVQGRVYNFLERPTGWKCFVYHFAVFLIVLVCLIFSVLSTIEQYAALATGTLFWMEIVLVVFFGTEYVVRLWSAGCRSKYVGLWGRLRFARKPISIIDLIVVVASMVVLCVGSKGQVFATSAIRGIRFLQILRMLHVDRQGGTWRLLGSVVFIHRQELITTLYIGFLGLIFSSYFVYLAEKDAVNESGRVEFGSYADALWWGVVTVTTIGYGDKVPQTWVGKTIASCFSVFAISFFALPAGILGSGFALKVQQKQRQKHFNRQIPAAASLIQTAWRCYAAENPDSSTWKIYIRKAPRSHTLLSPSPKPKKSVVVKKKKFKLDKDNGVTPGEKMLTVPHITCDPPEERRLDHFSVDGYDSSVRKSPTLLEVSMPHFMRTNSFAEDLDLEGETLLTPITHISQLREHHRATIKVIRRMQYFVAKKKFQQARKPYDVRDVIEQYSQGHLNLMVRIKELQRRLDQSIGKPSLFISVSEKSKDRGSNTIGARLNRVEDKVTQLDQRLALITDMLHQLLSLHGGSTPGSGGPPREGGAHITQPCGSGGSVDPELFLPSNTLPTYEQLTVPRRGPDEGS
KCNQ2 pot conf: rat KCNQ2 channel potentiator confirmation. shares compounds with KCNQ2 enhance. CHO-KCNQ2 cells, FluxOR thallium flux fluorescence. potentiation, less the hit threshold, % at 10 µM. 1,200 compounds, 68% hits. AID 2287;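 active = fluorescence ratio rising 3 SD or more over the vehicle control mean in both replicates, plus primary screen hit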;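 also: peak minus minimum thallium fluorescence divided by baseline after K/Tl stimulus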
Kir21 spec: selectivity of KCNQ2 potentiators: effect on mouse Kir2.1 | AID 2345 | HEK293 Kir2.1, FluxOR thallium flux fluorescence | activity over 3SD threshold, % at 10 µM | 1,200 compounds, 2% hits | shares compounds with KCNQ2 enhance;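 active = fluorescence ratio rise of at least 3 SD above the vehicle-control mean, seen in both replicates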
KCNQ2 W236L MoA: rat KCNQ2 W236L mutant potentiation by KCNQ2 potentiators | CHO KCNQ2-W236L, automated patch clamp current | 940 compounds, 10% hits | shares compounds with KCNQ2 enhance | current increase over 3SD of negative controls (%), hits give high values, % at 25 µM;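 active = current increase at least 3 SD of the untreated controls above them in both duplicate recordings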
Each line names hits and unclear results; the compound was inactive in the other large screens (follow-up assays come after a bar, where shown). An excerpt weighted towards active compounds, which were near 1.6% of everything screened.

CCN(c1ccc(OC)cc1)S(=O)(=O)c1ccc2c(c1)NC(=O)CS2	none (no result: KCNQ2 enhance)
C(=N\Nc1nc2ccccc2s1)/c1ccccn1	KCNQ2 enhance 11.4 | Kir21 confirm inactive | HEK293 ctr inactive | CHO-K1 ctr inactive | KCNQ1 pot spec inactive | KCNQ2 pot conf 44.4 | Kir21 spec inactive | KCNQ2 W236L MoA inactive
OC1CCCN(Cc2ccc3ccc4cccc5ccc2c3c45)C1 (configuration not stated)	none (no result: KCNQ2 enhance) | Kir21 confirm 48% | HEK293 ctr inactive
O=C(CCCN1C(=O)c2cccc3cccc(c23)C1=O)Nc1nccs1	none
O=C(CSC1=NS(=O)(=O)c2ccccc2N1)c1ccccc1	none
O=C(c1cc(-c2ccccc2)nc2ccccc12)N1CCOCC1	none (no result: KCNQ2 enhance)
Fc1cccc2sc(Nc3nc4cc5c(cc4s3)OCCO5)nc12	none
O=C1C(Cl)=C(N2CCCCC2)C(=O)C(Cl)=C1c1cnc(N2CCCCC2)s1	none (no result: KCNQ2 enhance)
CCCCCCc1cc2cc(S(=O)(=O)c3ccc(Cl)cc3)c(=O)oc2cc1O	none
O=C(NCc1nnnn1-c1ccc(F)c(F)c1)c1ccc(S(=O)(=O)N2CCOCC2)cc1	none (no result: KCNQ2 enhance)
CC(=O)Oc1cccc(Nc2ncnc3ccccc23)c1	none (no result: KCNQ2 enhance)
Oc1ccc(/C=N/Nc2nc(N3CCCC3)nc(N3CCCC3)n2)cc1O	none (no result: KCNQ2 enhance)
C/C(=N\NC(=O)CSc1nc2nc(C)cc(C)n2n1)c1ccccc1	none
Cc1c(Cl)cccc1NC(=O)c1cc(-c2ccco2)on1	none
Cn1cccc1Cc1nnc(SCC(=O)N2CCc3ccccc32)n1-c1ccc(F)cc1	none (no result: KCNQ2 enhance)
COc1ccc(C2=NN(C(=O)CSc3ncccn3)C(c3ccc(C)cc3)C2)cc1 (configuration not stated)	none
CC(C)(C)OC(=O)N1CCC(c2cc(=O)n3[nH]cc(C(=O)Nc4ccc(F)c(Cl)c4)c3n2)CC1	none
CCOC(=O)C1(CCCc2ccccc2)CCN(C(=O)C2=C(C)OCCO2)CC1	none (no result: KCNQ2 enhance)
CC(=O)Nc1ccc(/C=N/N2C(=O)NC(C)(c3ccc(OC(F)F)cc3)C2=O)cc1 (configuration not stated)	KCNQ2 enhance 18 | Kir21 confirm inactive | HEK293 ctr inactive | CHO-K1 ctr inactive | KCNQ1 pot spec 11 | KCNQ2 pot conf 24 | Kir21 spec inactive | KCNQ2 W236L MoA inactive
COc1ccc(/C(C)=N/Nc2cccc(C(=O)O)c2)cc1OC	none (no result: KCNQ2 enhance)
O=C(NCc1n[nH]c(=S)n1-c1ccc(F)cc1)c1ccc(S(=O)(=O)N2CCCCC2)cc1	none (no result: KCNQ2 enhance)
Cc1cccc(C)c1OCC(O)CN1CCC(CN2C(=O)c3cccc4cccc(c34)C2=O)CC1 (configuration not stated)	KCNQ2 enhance 5.71 | Kir21 confirm inactive | HEK293 ctr inactive | CHO-K1 ctr 49.6 | KCNQ1 pot spec inactive | KCNQ2 pot conf inactive | Kir21 spec inactive
O=C(O)c1cc(NN=C2c3ccccc3-c3ccccc32)ccc1Cl	KCNQ2 enhance 9.2 | Kir21 confirm inactive | HEK293 ctr inactive | CHO-K1 ctr 51 | KCNQ1 pot spec inactive | KCNQ2 pot conf 51 | Kir21 spec inactive | KCNQ2 W236L MoA 22%
CCOC(=O)C1(Cc2ccccc2)CCN(C2Cc3ccccc3C2)CC1	none (no result: KCNQ2 enhance)
Cn1c(-c2ccc3c(c2)OCO3)cnc1NCc1ccc(Cl)cc1	none (no result: KCNQ2 enhance) | Kir21 confirm 21% | HEK293 ctr inactive
O=S(=O)(c1ccc(Cl)cc1)N1CCSC1c1ccco1 (configuration not stated)	none (no result: KCNQ2 enhance) | Kir21 confirm 66% | HEK293 ctr inactive
Cc1ccc(CNC(=O)COc2ccc(C(=O)c3ccc(F)cc3)cc2)cc1	none (no result: KCNQ2 enhance)
Cc1cc(C)c(C)c(S(=O)(=O)NCc2ccco2)c1C	none (no result: KCNQ2 enhance) | Kir21 confirm 54% | HEK293 ctr inactive
Clc1cccc(CN2CCC(Cc3ccccc3)CC2)c1	none (no result: KCNQ2 enhance) | Kir21 confirm 71% | HEK293 ctr inactive
Cc1ccc(S(=O)(=O)NCc2nc3ccccc3[nH]2)cc1	none
O=C(Nc1cccc(F)c1)c1ccc(Br)o1	none
CCn1c(=O)n(CC)c2cc(NC(=O)C(C)c3ccccc3)c(Br)cc21 (configuration not stated)	KCNQ2 enhance 22 | Kir21 confirm inactive | HEK293 ctr inactive | CHO-K1 ctr inactive | KCNQ1 pot spec inactive | KCNQ2 pot conf 95 | Kir21 spec inactive | KCNQ2 W236L MoA inactive
C[C@@H]1CC=C[C@H]2[C@H]1C(=O)N(Cc1ccccc1)[C@H]2c1ccc2ccccc2c1	none (no result: KCNQ2 enhance)
Cc1cc(C)c(C#N)c(OCC(=O)c2ccccc2)n1	none
CC(C)(C)C(=O)N1CCN(c2ccc([N+](=O)[O-])cc2Cl)CC1	none (no result: KCNQ2 enhance)
Cc1ccsc1C(=O)N1CCCC(CCC(=O)NCc2ccc(F)c(F)c2)C1 (configuration not stated)	none (no result: KCNQ2 enhance)
CC1CCN(c2nc3ccc(C(=O)N4CCN(Cc5ccccc5)CC4)cc3s2)CC1	none
COc1ccc(Nc2ncnc3ccc(C)cc23)cc1	none | Kir21 confirm 52% | HEK293 ctr 168%
Cc1nc2ccccc2n1Cc1ccccc1	none (no result: KCNQ2 enhance)
Cc1cc(N2CCCCC2)nc(NCc2ccccc2)n1	none | Kir21 confirm 48.5% | HEK293 ctr inactive
Cc1ccc(NC(=O)CC2CCCC2)c(Br)c1	KCNQ2 enhance 16.4 | Kir21 confirm inactive | HEK293 ctr inactive | CHO-K1 ctr inactive | KCNQ1 pot spec inactive | KCNQ2 pot conf 52.4 | Kir21 spec inactive | KCNQ2 W236L MoA inactive
CCNC(=O)CNC(=O)c1nn(Cc2ccccc2)c(=O)c2ccccc12	none
Cn1cc(Br)c(C(=O)N/N=C/c2cc3c(cc2Cl)OCO3)n1	none (no result: KCNQ2 enhance)
Cc1cccnc1NC(=O)CSc1ncnc2sc(C)c(C)c12	none (no result: KCNQ2 enhance)
